Assay results from PubChem BioAssay (NCATS).
Records with an inconclusive call do not appear. Active and inactive are the calls of the source. Calls follow the shape of the dose curve; as a rule, active = well fitted curve in the direction sought with a large enough effect; inconclusive = small, poorly fitted or top-dose-only effect, or another doubt; inactive = no such curve, though single readings can be large; an effect the other way counts as inactive or inconclusive.

What was measured:
[1] = qHTS of pediatric cancer cell lines to identify multiple opportunities for drug repurposing: Primary screen for SK-N-MC cells (AID 1347093);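 also: series mostly up to about 46 µM; plate controls were DMSO neutral control for no effect and bortezomib for full effect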
Outline: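 Metabolically active cells were quantified by ATP-dependent luminescence (CellTiter-Glo, 15 min at room temperature) following 48 h treatment. Cells had been plated at 500-1,000 per well and settled for 5 h beforehand.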

[2] = qHTS of pediatric cancer cell lines to identify multiple opportunities for drug repurposing: Primary screen for BT-37 cells (AID 1347094);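 also: series mostly up to about 57 µM; plate controls were DMSO for no effect and bortezomib for full effect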
Outline: (§1)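 Primary screen of approved and investigational compounds on cells in growth media at 37 degrees C, 5% CO2. MIPE set at 11-point and NPC set at 8-point dilutions; viability scored by ATP-based luminescence at 48 hours.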

[3] = qHTS of pediatric cancer cell lines to identify multiple opportunities for drug repurposing: Primary screen for NB-EBc1 cells (AID 1347095);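 also: plate controls were DMSO neutral control for no effect and bortezomib for full effect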
Outline: as §1

[4] = qHTS of pediatric cancer cell lines to identify multiple opportunities for drug repurposing: Primary screen for U-2 OS cells (AID 1347096);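 also: plate controls were DMSO wells for no effect and bortezomib positive control wells for full effect; nearly all actives have a fitted effect of over 50% in size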
Outline: (§2)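 Cells (500-1,000/well) in growth media were settled 5 h at 37 degrees C, then given compounds for 48 h. Viability was read as CellTiter-Glo luminescence. Primary runs used MIPE at 11 points (0.78 nM-46 µM) and NPC at 8 points (0.59 nM-46 µM); follow-ups used 11 points.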

[5] = qHTS of pediatric cancer cell lines to identify multiple opportunities for drug repurposing: Primary screen for Saos-2 cells (AID 1347097); also: % is scaled to controls: 0 for no effect and ±100 for the full control effect; nearly all actives have a fitted effect of over 40% in size
Outline: as §1

[6] = qHTS of pediatric cancer cell lines to identify multiple opportunities for drug repurposing: Primary screen for SK-N-SH cells (AID 1347098); also: nearly all actives have a fitted effect of over 65% in size; also: potency is read from the fitted curve at half-maximal effect;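 as to activity change, negative = cytotoxic: DMSO served as neutral control and bortezomib at 2.3 µM as positive control; % is scaled to controls: 0 for no effect and ±100 for the full control effect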
Outline: (§3)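 Cells (500-1,000/well) rested 5 h, then received compounds for 48 h; metabolically active cells were measured by CellTiter-Glo luminescence. Final concentrations spanned up to 46 µM (MIPE, 11-point) or 0.59 nM-46 µM (NPC, 8-point) in primary screens, 11-point in follow-ups.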

[7] = qHTS of pediatric cancer cell lines to identify multiple opportunities for drug repurposing: Primary screen for NB1643 cells (AID 1347099);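 also: plate controls were DMSO neutral control for no effect and bortezomib positive control for full effect; nearly all actives have a fitted effect of over 50% in size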
Outline: as §1

[8] = qHTS of pediatric cancer cell lines to identify multiple opportunities for drug repurposing: Primary screen for LAN-5 cells (AID 1347100);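 also: plate controls were DMSO neutral control for no effect and bortezomib positive control for full effect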
Outline: as §2

[9] = qHTS of pediatric cancer cell lines to identify multiple opportunities for drug repurposing: Primary screen for BT-12 cells (AID 1347101);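 also: plate controls were DMSO for no effect and bortezomib positive control for full effect; nearly all actives have a fitted effect of over 25% in size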
Outline: as §3

[10] = qHTS of pediatric cancer cell lines to identify multiple opportunities for drug repurposing: Primary screen for Rh18 cells (AID 1347102); also: % is scaled to controls: 0 for no effect and ±100 for the full control effect; nearly all actives have a fitted effect of over 65% in size
Outline: as §2

NCCNCCNCCNCCN
inactive: activity change, negative = cytotoxic [1] -17.1% [at 9.22 µM] | activity change, negative = cytotoxic [2] 7.77% [at 11.5 µM] | activity change, negative = cytotoxic [3] 2.04% [at 9.22 µM] | activity change, negative = cytotoxic [4] -3.22% [at 9.22 µM] | activity change, negative = cytotoxic [5] -19.8% [at 9.22 µM] | activity change, negative = cytotoxic [6] -8.89% [at 11.4 µM] | activity change, negative = cytotoxic [7] 0.713% [at 9.22 µM] | activity change, negative = cytotoxic [8] -15.5% [at 9.22 µM] | activity change, negative = cytotoxic [9] 0.69% [at 11.5 µM] | activity change, negative = cytotoxic [10] -4.13% [at 9.22 µM]

NC1CCN(c2cccc(Cl)n2)CC1
inactive: Potency [1] | Potency [2] | Potency [3] | Potency [4] | Potency [5] | Potency [6] | Potency [7] | Potency [8] | Potency [9] | Potency [10]

C=CCn1c(=O)n([C@@H]2O[C@H](CO)[C@@H](O)[C@H]2O)c2nc(N)[nH]c(=O)c21
inactive: Potency [1] | Potency [2] | Potency [3] | Potency [4] | Potency [5] | Potency [6] | Potency [7] | Potency [8] | Potency [9]

CC(C)(O)c1ccccc1CC[C@@H](SCC1(CC(=O)O)CC1)c1cccc(/C=C/c2ccc3ccc(Cl)cc3n2)c1
inactive: Potency [1] | Potency [2] | Potency [3] | Potency [4] | Potency [5] | Potency [6] | Potency [7] | Potency [8] | Potency [9]

[O-][n+]1cccc(CO)c1
inactive: Potency [1] | Potency [2] | Potency [3] | Potency [4] | Potency [5] | Potency [6] | Potency [7] | Potency [8] | Potency [9] | Potency [10]

CC(C)(C)C(=O)C(Oc1ccc(Cl)cc1)n1ccnc1 (stereo unspecified)
inactive: Potency [1] | Potency [2] | Potency [3] | Potency [4] | Potency [5] | Potency [7] | Potency [8] | Potency [9] | Potency [10]
active: Potency [6] 24.4 µM

NCCNCCNCCN
inactive: Potency [1] | Potency [2] | Potency [3] | Potency [4] | Potency [5] | Potency [6] | Potency [7] | Potency [8] | Potency [9]

NC(=O)c1ncn([C@@H]2O[C@H](CO)[C@@H](O)[C@H]2O)c1N
inactive: Potency [1] | Potency [2] | Potency [3] | Potency [4] | Potency [5] | Potency [6] | Potency [7] | Potency [8] | Potency [9] | Potency [10]

NC(=O)NC(=O)Cc1ccccc1
inactive: Potency [1] | Potency [2] | Potency [3] | Potency [4] | Potency [5] | Potency [6] | Potency [7] | Potency [8] | Potency [9]

CCCOC(=O)c1ccccc1
inactive: Potency [1] | Potency [2] | Potency [3] | Potency [4] | Potency [5] | Potency [6] | Potency [7] | Potency [8] | Potency [9] | Potency [10]

Oc1cn2c(n1)Nc1ccc(Cl)c(Cl)c1C2
inactive: Potency [1] | Potency [2] | Potency [3] | Potency [4] | Potency [5] | Potency [6] | Potency [7] | Potency [8] | Potency [9]

Cc1ncc(COP(=O)(O)O)c(C=O)c1O
inactive: Potency [1] | Potency [2] | Potency [3] | Potency [4] | Potency [5] | Potency [6] | Potency [7] | Potency [8] | Potency [9] | Potency [10]

O=C(O)c1ccccc1-c1ccc(C(F)(F)F)cc1
inactive: Potency [1] | Potency [2] | Potency [3] | Potency [4] | Potency [5] | Potency [6] | Potency [7] | Potency [8] | Potency [9]

OC[C@H]1O[C@@H](O[C@@H]2[C@@H](CO)O[C@](O)(CO)[C@H]2O)[C@H](O)[C@@H](O)[C@H]1O
inactive: Potency [1] | Potency [2] | Potency [3] | Potency [4] | Potency [5] | Potency [6] | Potency [7] | Potency [8] | Potency [9]

CN(N=O)C(=O)N[C@@H]1[C@@H](O)[C@H](O)[C@@H](CO)O[C@@H]1O
inactive: Potency [1] | Potency [2] | Potency [3] | Potency [4] | Potency [5] | Potency [6] | Potency [7] | Potency [8] | Potency [9] | Potency [10]

O=C(O)c1ccccc1O
inactive: Potency [1] | Potency [2] | Potency [3] | Potency [4] | Potency [5] | Potency [6] | Potency [7] | Potency [8] | Potency [9] | Potency [10]

CN1CCOC(c2ccccc2)c2ccccc2C1 (stereo unspecified)
inactive: Potency [1] | Potency [2] | Potency [3] | Potency [4] | Potency [5] | Potency [6] | Potency [7] | Potency [8] | Potency [9] | Potency [10]

CS(=O)(=O)c1ccc([C@@H](O)[C@@H](CF)NC(=O)C(Cl)Cl)cc1
inactive: Potency [1] | Potency [2] | Potency [3] | Potency [4] | Potency [5] | Potency [7] | Potency [8]

O=C1NS(=O)(=O)c2ccccc21
inactive: Potency [1] | Potency [2] | Potency [3] | Potency [4] | Potency [5] | Potency [6] | Potency [7] | Potency [9] | Potency [10]

NCC(=O)CCC(=O)O
inactive: Potency [1] | Potency [2] | Potency [3] | Potency [4] | Potency [5] | Potency [7] | Potency [8] | Potency [9] | Potency [10]

CC(=O)c1ccc2c(c1)N(CCCN(C)C)c1ccccc1S2
inactive: Potency [1] | Potency [2] | Potency [3] | Potency [4] | Potency [5] | Potency [7] | Potency [8] | Potency [9] | Potency [10]

C#CCN(C)Cc1ccccc1
inactive: Potency [1] | Potency [2] | Potency [3] | Potency [4] | Potency [5] | Potency [6] | Potency [7] | Potency [8] | Potency [9] | Potency [10]

CCOc1ccc2ccccc2c1C(=O)N[C@@H]1C(=O)N2[C@@H]1SC(C)(C)[C@@H]2C(=O)O
inactive: Potency [1] | Potency [2] | Potency [3] | Potency [4] | Potency [5] | Potency [6] | Potency [7] | Potency [9] | Potency [10]
